Results as given in PubChem BioAssay (NCI).
About 79,000 compounds went through this panel and 15% of them were active in at least one assay; those are over-represented in the sample as a whole. Active and inactive are the calls of the source. Cut-off read from the data, not from the text of the source: active = growth inhibition above about 70%; inactive = the rest.

How the values were obtained:
[1] = NCI Yeast Anticancer Drug Screen. Data for the rad50 strain (AID 155);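 note: 0% = growth of vehicle-only cultures of the same strain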; conditions: S. cerevisiae rad50 strain growth inhibition, active compounds read high
Summary of the method: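 Cells are treated with compound, grown, and their growth is then scored against vehicle-only cultures of the same repair-deficient yeast strain.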

[2] = NCI Yeast Anticancer Drug Screen. Data for the mec2-1 strain (AID 157); conditions: S. cerevisiae mec2-1 strain, active compounds read high
Summary of the method: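 Test agents were screened against the mec2-1 yeast strain, with defined DNA repair or cell cycle alteration. Growth was scored as inhibition against vehicle-only controls.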

[3] = NCI Yeast Anticancer Drug Screen. Data for the sgs1 mgt1 strain (AID 161);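 note: 0% = growth of cultures given vehicle only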; conditions: S. cerevisiae sgs1 mgt1 strain, active compounds read high
Summary of the method: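 Inhibition of yeast growth, normalised to vehicle-treated controls, is reported for a strain bearing genetic alterations in DNA damage repair.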

[4] = NCI Yeast Anticancer Drug Screen. Data for the cln2 rad14 strain (AID 165);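 note: 0% = growth equal to vehicle treated cultures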; conditions: S. cerevisiae cln2 rad14 strain, active compounds read high
Summary of the method: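 Growth of compound-exposed yeast (cln2 rad14 genotype) measured and expressed as inhibition relative to vehicle.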

[5] = NCI Yeast Anticancer Drug Screen. Data for the bub3 strain (AID 167); conditions: S. cerevisiae bub3 mutant strain, active compounds read high
Summary of the method: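 Part of a panel of yeast mutants defective in DNA damage repair or cell cycle regulation. Each strain is grown with compound, and inhibition is calculated relative to solvent-treated cultures.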

[6] = NCI Yeast Anticancer Drug Screen. Data for the mlh1 rad18 strain (AID 175); conditions: S. cerevisiae mlh1 rad18 strain growth inhibition, active compounds read high
Summary of the method: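 In this whole-cell yeast screen, a strain with altered DNA damage repair is challenged with compound, and its growth is measured against matched vehicle-treated controls.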

[7] = at 5.0 µM (retest, dose inferred, filed as 0.5)
[8] = at 50.0 µM (retest, dose inferred, filed as 5.0)

Measured: growth inhibition

CCCCCCCCCCCCCCCCS(=O)(=O)Cl
inactive: [1]; [7] 40% | [1]; at 50.0 µM 61.5% | [2]; [7] 46% | [2]; at 50.0 µM 32.2% | [3]; [7] 57% | [3]; at 50.0 µM 59.8% | [4]; [7] 31% | [4]; at 50.0 µM -6.35% | [5]; [7] 69% | [5]; at 50.0 µM 46.7% | [6]; [7] 43% | [6]; at 50.0 µM 53.8%
active: [1]; [8] 96% | [2]; [8] 98% | [3]; [8] 77% | [4]; [8] 73% | [5]; [8] 78% | [6]; [8] 99%

c1ccc(N=C2SC3=NCCN3C2=Nc2ccccc2)cc1
active: [1]; [8] 87% | [2]; [8] 86% | [2]; at 50.0 µM 74.5% | [3]; [8] 86% | [3]; at 50.0 µM 72% | [5]; [8] 97% | [5]; at 50.0 µM 70.2% | [6]; [8] 78%
inactive: [1]; [7] 43% | [1]; at 50.0 µM 50% | [2]; [7] 7% | [3]; [7] 17% | [4]; [7] 31% | [4]; [8] 66% | [4]; at 50.0 µM 46.6% | [5]; [7] -11% | [6]; [7] 13% | [6]; at 50.0 µM 61.9%

CSc1ccc(/C=C2/C[N+](C)(C)C/C(=C/c3ccc(SC)cc3)C2=O)cc1
active: [1]; at 50.0 µM 90.6% | [2]; at 50.0 µM 90.7% | [3]; at 50.0 µM 87.3% | [4]; at 50.0 µM 86.5% | [5]; at 50.0 µM 90.2% | [6]; at 50.0 µM 86.7%
inactive: [1]; [7] 41% | [1]; [8] 41% | [2]; [7] 22% | [2]; [8] 22% | [3]; [7] 34% | [3]; [8] 34% | [4]; [7] 20% | [4]; [8] 20% | [5]; [7] 6% | [5]; [8] 6% | [6]; [7] 32% | [6]; [8] 32%

O=C1OC(c2ccccc2)(c2ccc(-c3ccc(O)cc3)cc2)c2ccccc21 (stereo not given)
active: [1]; [8] 95% | [1]; at 50.0 µM 95.6% | [2]; [8] 97% | [2]; at 50.0 µM 97.6% | [3]; [8] 97% | [3]; at 50.0 µM 96.8% | [4]; [8] 96% | [4]; at 50.0 µM 95.3% | [5]; [8] 96% | [5]; at 50.0 µM 95.8% | [6]; [8] 96% | [6]; at 50.0 µM 96.7%
inactive: [1]; [7] 6% | [2]; [7] 3% | [3]; [7] -1% | [4]; [7] 6% | [5]; [7] 8% | [6]; [7] 7%

Nc1ccc(Cl)c2c1C(=O)c1ccccc1C2=O
inactive: [1]; [7] 40% | [1]; [8] 19% | [2]; [7] 13% | [2]; [8] 7% | [2]; at 50.0 µM 56.8% | [3]; [7] 0% | [3]; [8] 41% | [4]; [7] -4% | [4]; [8] 3% | [4]; at 50.0 µM 46.6% | [5]; [7] 0% | [5]; [8] 30% | [5]; at 50.0 µM 34.1% | [6]; [7] 13% | [6]; [8] 12%
active: [1]; at 50.0 µM 98.8% | [3]; at 50.0 µM 89.2% | [6]; at 50.0 µM 89.3%

CCCCCCCCCCCCCC(=O)OCCCC1CCCO1 (stereo not given)
inactive: [1]; [7] -2% | [1]; [8] -2% | [1]; at 50.0 µM 8.55% | [2]; [7] -2% | [2]; [8] 2% | [2]; at 50.0 µM -13.8% | [3]; [7] -1% | [3]; [8] 4% | [3]; at 50.0 µM 13.2% | [4]; [7] 7% | [4]; [8] 7% | [4]; at 50.0 µM 53.6% | [5]; [7] -2% | [5]; [8] -3% | [5]; at 50.0 µM 11.3% | [6]; [7] 11% | [6]; [8] 0% | [6]; at 50.0 µM -38.2%

Cc1nc(N)sc1N=Nc1ccc(Cl)cc1Cl
inactive: [1]; [7] 4% | [2]; [7] 1% | [3]; [7] 4% | [4]; [7] 2% | [4]; [8] 48% | [5]; [7] 1% | [5]; [8] 55% | [6]; [7] 16%
active: [1]; [8] 90% | [1]; at 50.0 µM 82.5% | [2]; [8] 90% | [2]; at 50.0 µM 76.4% | [3]; [8] 94% | [3]; at 50.0 µM 84.2% | [4]; at 50.0 µM 84.3% | [5]; at 50.0 µM 81.7% | [6]; [8] 97% | [6]; at 50.0 µM 93.4%

Oc1ccc(-c2nnc(-c3ccccc3)nn2)cc1
inactive: [1]; [7] -154% | [1]; [8] -160% | [1]; at 50.0 µM 56.4% | [2]; [7] -48% | [2]; [8] -53% | [2]; at 50.0 µM 8.95% | [3]; [7] -66% | [3]; [8] -63% | [3]; at 50.0 µM -3.9% | [4]; [7] -47% | [4]; [8] -66% | [4]; at 50.0 µM -52.5% | [5]; [7] -47% | [5]; [8] -19% | [5]; at 50.0 µM 58.5% | [6]; [7] -121% | [6]; [8] -147% | [6]; at 50.0 µM -9.85%

C[n+]1c(-c2ccc(/C=N\NC(=O)c3cccc(C(=O)N/N=C/c4ccc(-c5cn6ccccc6[n+]5C)cc4)c3)cc2)cn2ccccc21
inactive: [1]; [7] -14% | [2]; [7] 27% | [3]; [7] 0% | [4]; [7] -4% | [5]; [7] 15% | [6]; [7] -14%
active: [1]; [8] 99% | [1]; at 50.0 µM 98% | [2]; [8] 99% | [2]; at 50.0 µM 98.5% | [3]; [8] 99% | [3]; at 50.0 µM 98.2% | [4]; [8] 99% | [4]; at 50.0 µM 97.7% | [5]; [8] 99% | [5]; at 50.0 µM 98% | [6]; [8] 99% | [6]; at 50.0 µM 98.5%

CCCCCCCCCCCC(O)CN1CCOCC1 (stereo not given)
active: [1]; at 50.0 µM 98.4% | [2]; at 50.0 µM 97.5% | [4]; at 50.0 µM 91.5% | [5]; at 50.0 µM 98.8% | [6]; at 50.0 µM 94%
inactive: [1]; [7] 49% | [1]; [8] 1% | [2]; [7] 46% | [2]; [8] 9% | [3]; [7] 49% | [3]; [8] -2% | [3]; at 50.0 µM 43.8% | [4]; [7] 46% | [4]; [8] 8% | [5]; [7] 57% | [5]; [8] 31% | [6]; [7] 43% | [6]; [8] 4%
